The target of experiment [1] is Lysosomal acid glucosylceramidase (Homo sapiens) (UniProt P04062). Kind of experiment: Glucocerebrosidase-p2 (AID 348; in the data active = potency below about 10 µM; note: potency is the fitted concentration of half-maximal effect). Particulars: purified GBA, blue fluorogenic substrate, 40 min. Summed up:
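Compounds titrated from 0.6 nM upwards against 0.2 nM enzyme in pH 5.9 citric acid/KH2PO4, taurocholate, tween-20; blue fluorogenic substrate 80 uM, 40 min room temperature, stopped and read Ex 365/Em 440 for AC50.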

The nature of experiment [2]: AP1 Signaling Pathway (AID 357; active = well fitted curve in either direction with a large enough effect, not every such curve was filed as active;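 note: ME-180 reporter cells stimulated with EGF at its EC50 level; % is set by controls: 0 for no effect and ±100 for the full control effect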). Particulars: ME-180 AP-1-bla reporter, EGF-induced, beta-lactamase ratio, 5 h; at 7.69 µM (top of the series) unless noted. Summed up: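 Beta-lactamase reporter under AP-1 response element, ME-180 background. Stimulus: EC50 EGF. Compound exposure 5 h, 37 °C. Detection: CCF4, 2.5 h RT, 460/530 nm. Values: AC50 from titration.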
The target in experiment [3] is Cytochrome P450 1A2 (Homo sapiens) (UniProt P05177). Kind of experiment: p450-cyp1a2 (AID 410; calls by dose curve; note: potency is the fitted concentration of half-maximal effect). Particulars: recombinant CYP1A2, luciferin-ME demethylation, luminescence; series mostly up to 57 µM. Summed up: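 Inhibition was calculated relative to 57 uM furafylline (full inhibition). The reaction used human CYP1A2 at 20nM with Luciferin-ME at its Km, 100uM, driven by an NADPH-regenerating system for 60 min at room temperature.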

Experiment [4] can be described thus: NFAT Signaling Pathway (AID 444; active = well fitted curve in either direction with a large enough effect, not every such curve was filed as active;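 note: carbachol stimulus at about its EC50 of 1 µM final; % is set by controls: 0 for no effect and ±100 for the full control effect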). Particulars: Jurkat NFAT-bla M1, carbachol, beta-lactamase ratio, 5 h; at 7.69 µM (top of the series) unless noted. Summed up: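 Jurkat cells carrying an NFAT-driven β-lactamase reporter and co-transfected muscarinic M1 receptor were treated with compound plus carbachol (1 uM final, an EC50 level) for 5 h at 37 °C. CCF4 loading followed for 1 h at RT; 460/530 nm ratio gave %activity.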

The nature of experiment [5]: Stat Signaling Pathway (AID 446; active = well fitted curve in either direction with a large enough effect, not every such curve was filed as active;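 note: ME-180 cervical cancer cells given 40 pM IL-6 alongside compound; SIE-controlled beta-lactamase reporter measured as 460/530 nm FRET emission ratio; % is set by controls: 0 for no effect and ±100 for the full control effect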). Particulars: ME-180 (cervical carcinoma) SIE beta-lactamase reporter, IL-6 stimulated, 5 h; at 7.69 µM (top of the series) unless noted. Summed up:
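ME-180 SIE-bla cells; overnight plating; cpd + IL-6 40 pM, 5 h, 37 C; LiveBLAzer 2.5 h RT; 460/530 nm emission ratio. Normalized to 300 pM IL-6 and 125 nM JAK inhibitor controls.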

Experiment [6] has as its target Glucocorticoid receptor (Homo sapiens) (UniProt P04150). Kind of experiment: GR-GFP Redistribution (AID 450;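 active = compounds whose dose series gives a full or clear partial fitted curve of increased nuclear translocation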; note: potency is the fitted concentration of half-maximal effect). Particulars: U2OS GR-GFP nuclear translocation, laser cytometry, 2 h.
For experiment [7] the target is unchanged. Kind of experiment: GR-EFC Redistribution (AID 451; calls by dose curve; note: potency is the fitted concentration of half-maximal effect). Particulars: CHO-K1 GR-EFC translocation, beta-gal luminescence, 2 h. Summed up:
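CHO-K1 cells stably expressing nuclear-localized β-gal enzyme acceptor and GR fused C-terminally to the enzyme donor fragment; ligand-driven nuclear translocation restores β-gal by complementation. Compounds titrated up to 46 uM final, 2 h at 37 °C; luminescence read.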

The target of experiment [8] is Mitogen-activated protein kinase 10 (Mus musculus) (UniProt Q61831). The experiment in a line: JNK3 AlphaScreen Assay (AID 530; active = well fitted curve in either direction with a large enough effect, not every such curve was filed as active;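 note: kinase came from lysate of stimulated human HepG2 cells; % is set by controls: 0 for no effect and ±100 for the full control effect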). Particulars: JNK3 lysate, c-Jun phosphorylation; series mostly up to 57.1 µM. A digest of the protocol: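 JNK3 came from HepG2 lysates pre-activated with IL-1beta and TNF-alpha and phosphorylated biotinylated GST-cJun (1-79) at 10 uM ATP, pH 7.6, room temperature. Compounds were titrated. AlphaScreen signal used anti-phospho-cJun (Ser73) antibody.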

Experiment [9] has as its target 3',5'-cyclic-AMP phosphodiesterase 4B (Homo sapiens) (UniProt Q07343). Kind of experiment: qHTS Assay for Inhibitors of PDE-IV (AID 607; active = well fitted activation curve with a large enough effect in the main read-out, with a control signal flat, not every such curve was filed as active; note: % of control where 0% means no effect). Particulars: HEK293 ACTOne CNG channel cells, membrane potential fluorescence; series mostly up to 22.9 µM. Summed up:
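ACTOne HEK293 cells carry a modified cAMP-gated CNG channel and express endogenous PDE4; plated 1000 cells/well, compounds up to 22.9 uM final. Membrane-potential dye fluorescence (ex 535/em 590) was read; parental cells received 10 uM forskolin + 100 uM RO 20-1724.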
Background: qHTS replaces the single test concentration by a dilution series.

A short description of experiment [10]: qHTS Assay for Lipid Storage Modulators (AID 1519; calls by dose curve). Particulars: Drosophila S3 cells, BODIPY lipid droplet/cell ratio, laser cytometry, cells loaded with oleic acid; for activity change, negative = inhibition: at 57.5 µM (top of the series). Summed up:
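Cells seeded at 5,000 per well were treated with compounds over a concentration series and loaded with oleic acid (400 uM, as added). Lipid droplet fluorescence (488 nm excitation, 500-530 nm channel) was read by laser-scanning cytometry and normalized to 20 uM Triacsin C.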

Experiment [11] concerns the target Dual specificity protein kinase CLK4 (Homo sapiens) (UniProt Q9HAZ1). The experiment in a line: qHTS Assay for Inhibitors of CDC-like Kinase 4 (Kinase-Glo Assay) (AID 1770). Note: % is set by controls: 0 for no effect and ±100 for the full control effect; nearly all actives have a fitted effect of over 65% in size. Particulars: recombinant Clk4, Kinase-Glo ATP depletion luminescence; series mostly up to 66.7 µM. A digest of the protocol: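 Luminescent ATP-depletion read-out (Kinase-Glo) after 4.5 h room-temperature reaction of Clk4 (25 nM final) with RS peptide (100 uM) and ATP (1 uM), pH 7.5 Tris buffer with MgCl2 and DTT.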

The target is the same in experiment [12]. Kind of experiment: qHTS Assay for Inhibitors of CDC-like Kinase 4 (ADP-Glo Assay) (AID 1771). Note: % is set by controls: 0 for no effect and ±100 for the full control effect; nearly all actives have a fitted effect of over 70% in size. Particulars: recombinant CLK4, ADP-Glo luminescence; series mostly up to 80 µM. A digest of the protocol:
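Kinase reaction: Clk4 at 25 nM, RS repeat peptide substrate at 100 uM, ATP at 1 uM, 1 hr, room temperature. Product ADP detected as luciferase signal via ADP-Glo.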

For experiment [13] the target is unchanged. The experiment in a line: qHTS Assay for Inhibitors of CDC-like Kinase 4 (ADP-FP Assay) (AID 1795).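 Note: recombinant human CLK4 phosphorylating RS repeat peptide at 1 µM ATP; % is set by controls: 0 for no effect and ±100 for the full control effect; nearly all actives have a fitted effect of over 60% in size.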 Particulars: Transcreener ADP fluorescence polarization; series mostly up to 50 µM. A digest of the protocol: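 Kinase activity was measured as ADP production using Transcreener orange tracer (4 nM) and ADP antibody (1 ug/mL) fluorescence polarization, with ADP calculated from a calibration curve. The 1 h reaction contained 6.25 nM Clk4, 1 uM ATP and 100 uM RS peptide at pH 7.5 with Mg2+.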

Experiment [14] addresses Ubiquitin carboxyl-terminal hydrolase 1 (Homo sapiens) (UniProt O94782). The experiment in a line: Inhibitors of USP1/UAF1: Pilot qHTS (AID 504865).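 Note: rhodamine fluorescence freed from ubiquitin-rhodamine substrate followed over time; top concentration of the series differs between compounds; % is set by controls: 0 for no effect and ±100 for the full control effect; nearly all actives have a fitted effect of over 35% in size.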 Particulars: purified USP1/UAF1, Ub-rhodamine cleavage fluorescence; series mostly up to 54.9 µM. Summed up:
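Deubiquitinase activity followed as kinetic rhodamine fluorescence release from 150 nM Ub-Rho. 1 nM USP1/UAF1 with compound, after 15 min room-temperature preincubation, in HEPES pH 7.8 buffer containing TCEP, EDTA, BSA and Tween-20.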

Experiment [15] can be described thus: Primary qHTS for small molecule stabilizers of the endoplasmic reticulum resident proteome: Secreted ER Calcium Modulated Protein (SERCaMP) assay (AID 1508630). Note: % is set by controls: 0 for no effect and ±100 for the full control effect. Particulars: SH-SY5Y GLuc-SERCaMP (Gaussia luciferase released on ER calcium loss) secretion, thapsigargin, luminescence; series mostly up to 38.4 µM. A digest of the protocol: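 GLuc-SERCaMP-expressing SH-SY5Y cells, pretreated 16 h with compound, are challenged with thapsigargin to empty ER calcium stores; after 4 h, coelenterazine is added directly to the medium and luminescence is imaged.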

Setting [16] is: measured here: cell count channel max response.
Where [17] appears, read: measured here: lipid channel max response.

Records with an inconclusive call do not appear. The source made the active and inactive calls. Unless noted, calls come from the whole dose curve; as a rule, active = well fitted curve in the direction sought with a large enough effect; inconclusive = small, poorly fitted or top-dose-only effect, or another doubt; inactive = no such curve, though single readings can be large; an effect the other way counts as inactive or inconclusive.

Dual specificity protein kinase CLK4 (Homo sapiens), sequence (Q9HAZ1 whole entry, looked up): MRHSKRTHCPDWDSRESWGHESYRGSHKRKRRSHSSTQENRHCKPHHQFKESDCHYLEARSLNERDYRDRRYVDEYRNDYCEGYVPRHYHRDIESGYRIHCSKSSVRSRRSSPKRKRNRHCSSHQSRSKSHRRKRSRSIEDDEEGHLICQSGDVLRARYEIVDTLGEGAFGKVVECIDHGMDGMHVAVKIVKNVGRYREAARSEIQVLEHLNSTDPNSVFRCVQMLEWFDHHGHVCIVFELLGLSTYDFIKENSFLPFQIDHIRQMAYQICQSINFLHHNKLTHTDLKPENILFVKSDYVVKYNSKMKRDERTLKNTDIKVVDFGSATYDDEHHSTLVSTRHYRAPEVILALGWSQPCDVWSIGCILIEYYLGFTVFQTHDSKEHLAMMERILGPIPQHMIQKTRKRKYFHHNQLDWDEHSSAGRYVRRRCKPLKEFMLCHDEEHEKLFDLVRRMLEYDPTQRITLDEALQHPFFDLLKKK
Glucocorticoid receptor (Homo sapiens), sequence (P04150 whole entry, looked up): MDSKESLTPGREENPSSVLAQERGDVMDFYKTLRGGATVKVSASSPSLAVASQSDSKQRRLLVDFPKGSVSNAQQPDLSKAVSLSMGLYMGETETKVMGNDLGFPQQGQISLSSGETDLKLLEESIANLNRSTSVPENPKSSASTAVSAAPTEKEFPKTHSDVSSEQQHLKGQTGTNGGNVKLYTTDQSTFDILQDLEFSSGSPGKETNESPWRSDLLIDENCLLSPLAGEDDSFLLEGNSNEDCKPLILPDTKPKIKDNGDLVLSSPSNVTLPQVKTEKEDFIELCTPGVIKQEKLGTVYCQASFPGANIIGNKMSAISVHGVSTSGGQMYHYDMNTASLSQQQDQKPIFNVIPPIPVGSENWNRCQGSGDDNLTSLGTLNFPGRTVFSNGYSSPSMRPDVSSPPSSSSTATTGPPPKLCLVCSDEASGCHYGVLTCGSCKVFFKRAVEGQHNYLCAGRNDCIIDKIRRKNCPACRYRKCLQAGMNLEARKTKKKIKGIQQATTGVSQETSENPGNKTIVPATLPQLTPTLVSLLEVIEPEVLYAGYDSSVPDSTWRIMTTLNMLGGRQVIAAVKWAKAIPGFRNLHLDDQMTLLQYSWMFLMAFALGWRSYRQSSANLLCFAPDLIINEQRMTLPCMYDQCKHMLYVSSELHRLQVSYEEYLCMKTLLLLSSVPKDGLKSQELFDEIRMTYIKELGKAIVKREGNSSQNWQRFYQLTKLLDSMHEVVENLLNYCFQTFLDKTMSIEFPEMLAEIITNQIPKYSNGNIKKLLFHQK
Lysosomal acid glucosylceramidase (Homo sapiens), sequence (P04062 whole entry, looked up): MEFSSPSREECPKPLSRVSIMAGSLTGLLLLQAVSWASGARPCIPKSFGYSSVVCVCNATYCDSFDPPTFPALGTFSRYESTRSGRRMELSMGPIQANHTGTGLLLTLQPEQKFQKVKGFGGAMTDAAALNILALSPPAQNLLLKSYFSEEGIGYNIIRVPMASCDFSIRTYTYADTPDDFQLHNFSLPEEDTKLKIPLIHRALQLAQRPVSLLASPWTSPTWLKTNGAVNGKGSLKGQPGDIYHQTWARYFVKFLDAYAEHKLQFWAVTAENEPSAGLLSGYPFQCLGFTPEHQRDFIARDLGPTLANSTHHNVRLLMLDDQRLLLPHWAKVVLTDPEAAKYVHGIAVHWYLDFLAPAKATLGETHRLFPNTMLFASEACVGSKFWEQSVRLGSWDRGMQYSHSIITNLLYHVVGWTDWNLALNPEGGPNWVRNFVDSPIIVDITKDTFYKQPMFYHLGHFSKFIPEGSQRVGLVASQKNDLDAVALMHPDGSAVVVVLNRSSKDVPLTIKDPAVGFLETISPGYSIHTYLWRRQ
Cytochrome P450 1A2 (Homo sapiens), sequence (P05177 whole entry, looked up): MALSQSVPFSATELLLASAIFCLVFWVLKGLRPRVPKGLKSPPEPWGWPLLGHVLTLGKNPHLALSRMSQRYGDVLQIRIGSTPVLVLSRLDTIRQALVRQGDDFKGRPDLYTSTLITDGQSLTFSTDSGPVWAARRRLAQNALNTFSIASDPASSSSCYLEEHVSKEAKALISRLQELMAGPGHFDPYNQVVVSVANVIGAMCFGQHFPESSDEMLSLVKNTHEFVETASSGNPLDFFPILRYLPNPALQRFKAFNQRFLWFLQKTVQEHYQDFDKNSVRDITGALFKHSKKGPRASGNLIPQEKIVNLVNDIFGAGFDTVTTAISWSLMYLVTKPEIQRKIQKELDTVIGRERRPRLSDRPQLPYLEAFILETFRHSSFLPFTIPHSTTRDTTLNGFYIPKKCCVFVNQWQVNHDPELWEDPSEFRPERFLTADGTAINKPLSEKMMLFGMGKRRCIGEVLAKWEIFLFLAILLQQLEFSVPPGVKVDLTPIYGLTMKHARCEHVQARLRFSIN
Ubiquitin carboxyl-terminal hydrolase 1 (Homo sapiens), sequence (O94782 whole entry, looked up): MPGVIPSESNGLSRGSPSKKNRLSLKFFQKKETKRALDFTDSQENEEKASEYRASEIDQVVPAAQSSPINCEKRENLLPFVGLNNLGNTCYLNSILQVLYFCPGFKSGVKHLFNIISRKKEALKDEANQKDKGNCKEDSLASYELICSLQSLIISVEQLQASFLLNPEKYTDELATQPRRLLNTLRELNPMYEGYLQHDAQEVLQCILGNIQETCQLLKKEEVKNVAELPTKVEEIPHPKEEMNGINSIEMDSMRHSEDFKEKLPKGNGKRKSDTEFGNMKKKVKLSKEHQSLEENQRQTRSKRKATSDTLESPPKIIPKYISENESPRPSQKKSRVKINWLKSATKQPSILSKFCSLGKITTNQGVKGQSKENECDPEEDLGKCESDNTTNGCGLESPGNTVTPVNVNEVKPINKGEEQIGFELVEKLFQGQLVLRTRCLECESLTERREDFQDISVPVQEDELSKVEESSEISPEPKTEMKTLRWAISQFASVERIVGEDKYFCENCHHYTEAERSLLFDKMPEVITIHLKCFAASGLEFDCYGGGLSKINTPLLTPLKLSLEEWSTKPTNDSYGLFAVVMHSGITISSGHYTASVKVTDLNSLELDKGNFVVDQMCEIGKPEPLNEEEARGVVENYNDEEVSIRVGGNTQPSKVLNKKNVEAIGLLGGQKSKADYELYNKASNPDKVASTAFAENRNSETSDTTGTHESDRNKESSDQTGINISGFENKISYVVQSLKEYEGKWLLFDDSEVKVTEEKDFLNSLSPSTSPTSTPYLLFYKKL
3',5'-cyclic-AMP phosphodiesterase 4B (Homo sapiens), sequence (Q07343 whole entry, looked up): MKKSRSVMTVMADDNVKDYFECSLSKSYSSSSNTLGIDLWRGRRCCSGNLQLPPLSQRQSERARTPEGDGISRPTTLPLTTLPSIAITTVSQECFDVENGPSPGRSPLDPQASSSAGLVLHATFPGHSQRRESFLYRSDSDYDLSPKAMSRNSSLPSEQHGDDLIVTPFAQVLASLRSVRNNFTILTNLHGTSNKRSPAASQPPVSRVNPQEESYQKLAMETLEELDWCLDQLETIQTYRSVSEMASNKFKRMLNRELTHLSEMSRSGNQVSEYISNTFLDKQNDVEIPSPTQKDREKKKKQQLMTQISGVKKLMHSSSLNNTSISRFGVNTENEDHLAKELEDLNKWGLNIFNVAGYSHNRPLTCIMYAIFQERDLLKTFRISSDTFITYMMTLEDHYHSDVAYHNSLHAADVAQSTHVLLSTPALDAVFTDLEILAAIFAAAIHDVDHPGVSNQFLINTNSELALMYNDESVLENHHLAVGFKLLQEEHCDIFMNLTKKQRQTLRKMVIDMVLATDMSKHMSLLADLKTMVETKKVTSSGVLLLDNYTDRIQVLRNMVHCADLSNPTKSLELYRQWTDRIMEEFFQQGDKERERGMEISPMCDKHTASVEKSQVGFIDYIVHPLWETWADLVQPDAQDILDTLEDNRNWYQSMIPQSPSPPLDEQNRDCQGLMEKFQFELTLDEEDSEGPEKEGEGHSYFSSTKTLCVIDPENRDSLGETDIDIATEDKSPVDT

Regarding `Cc1nc2cnc(N3CCOCC3)nc2n(C)c1=O`, the Potency was > 11.4 µM (inactive) in experiment [1], 6.31 µM (active) in [3], > 9.22 µM (inactive) in [6] and > 46 µM (inactive) in [7]. The activity change, negative = inhibition in [2] is -9.18% (inactive); in experiment [4] it was 3.85% (inactive); in [10] it was 4.73% (inactive). Moreover, the activity, negative = inhibition in [5] is -2.49% (inactive). For the same compound, in [8], the compound was classed as inactive. The Potency result in [9], in experiment [11], in [12], in [13], in experiment [14] and in [15] was “inactive” in each case. The max response is 11.2% in experiment [10] (setting [16]) and 13.5% in experiment [10] (setting [17]).
As to `COc1ncc2nc(-c3cc(F)cc(F)c3)c(=O)n(-c3ccccc3)c2n1`, the Potency is > 11.4 µM (inactive) in experiment [1], 1.26 µM (active) in experiment [3], > 9.22 µM (inactive) in experiment [6] and > 46 µM (inactive) in [7]. Also, the activity change, negative = inhibition was -20.2% (inactive) in experiment [2], -3.83% (inactive) in experiment [4] and 3.41% (inactive) in experiment [10]. For the same compound, the activity, negative = inhibition in experiment [5] is -1.05% (inactive). The result in [8] was inactive. Further, the Potency result in experiment [9], in [11], in experiment [12], in experiment [13], in [14] and in experiment [15] was “inactive” in each case. Moreover, the max response in experiment [10] (setting [16]) came out at 11.4%; in experiment [10] (setting [17]), 11.8%.
In the case of `CN(C)c1ncc2nc(-c3ccc(F)cc3)c(=O)n(C)c2n1`, the Potency in experiment [1] is > 11.4 µM (inactive); in experiment [3], 1.58 µM (active); in experiment [6], > 9.22 µM (inactive); in experiment [7] it was > 46 µM (inactive). Further, the values for the activity change, negative = inhibition in [2], in experiment [4] and in [10] were -9.27% (inactive), 2.27% (inactive) and 8.24% (inactive), respectively. Further, in experiment [5], the activity, negative = inhibition is -9.34% (inactive). Also, the compound was classed as inactive in experiment [8]. Moreover, the Potency result in experiment [9], in [11], in experiment [12], in experiment [13], in [14] and in experiment [15] was “inactive” each time. In addition, the max response in experiment [10] (setting [16]) came out at 18.3%; in experiment [10] (setting [17]) it was 28.6%.
With `COc1ncc2nc(-c3ccccc3)c(=O)n(-c3ccccc3)c2n1`, the Potency is > 11.4 µM (inactive) in [1], 2 µM (active) in experiment [3], > 9.22 µM (inactive) in [6] and > 46 µM (inactive) in experiment [7]. The activity change, negative = inhibition in [2] is -21.5% (inactive); in [4], 3.29% (inactive); in [10], 3.9% (inactive). Moreover, the activity, negative = inhibition in experiment [5] is -8.81% (inactive). Also, the result in [8] was inactive. In addition, the values for the max response in [10] (setting [16]) and in experiment [10] (setting [17]) were 10.3% and 11.5%, respectively. Besides, the Potency entry in [11], in experiment [12], in [13], in [14] and in experiment [15] was “inactive” each time.

Source of the values: PubChem BioAssay (NCATS).
